Compound activity: PubChem BioAssay, National Center for Advancing Translational Sciences (NCATS)
In the library only some 0.88% were active in any assay of this set; here they are far more common.
ERG-DNA inh: inhibitors of human ERG Ets domain-DNA interaction; P11308; fluorescence polarization, His-ERG Ets domain / labelled DNA; Potency, µM (highest dose often 76.9 µM), for inactives: top-dose FP activity, negative = inhibition, actives largely listed as inhibitors; hit rate 0.028% among 370,000; AID 624246; active = well fitted inhibition curve with a large enough effect in the polarisation, with a control signal flat; inconclusive = small, poorly fitted or top-dose-only effect, or effect the other way, or a change in a side signal; inactive = no such curve, though single readings can be large or run the other way; the % refers to the polarisation;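 note: polarization taken with two DNA probes labelled with fluorescein and Texas red; % of control where 0% means no effect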
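His-tagged ERG Ets domain (1 uM in the protein solution; 300mM KCl, 50mM Tris-HCl, 1mM EDTA, 1mM DTT, pH 7.5) received compound, then a probe mix of 5 nM fluorescein-DNA and 100nM Texas-615-DNA. Fluorescence polarization was read for both dyes.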
RECQ1 inh: inhibitors of human RECQ1 DNA helicase; P46063; RECQ1 DNA unwinding, red fluorescence kinetic read; Potency, µM (titrated, usually from 57.3 µM), for inactives: at the top dose activity, negative = inhibition, most hits filed as inhibitors; hit rate 0.54% among 240,000; AID 2549;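 note: plate controls were vehicle for no effect and no enzyme for full effect; nearly all actives have a fitted effect of over 30% in size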
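RECQ1T1 50 nM; forked duplex (20 bp + 30-nt ss tails) 200 nM, ATP 2 mM final; pH 8.0, 2 mM MgCl2, 2.5 ug/ml poly(dI-dC); 15 min compound preincubation; discontinuous kinetic read over 2 h at RT.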
BLM inh: Bloom syndrome helicase (human) inhibition. P54132. recombinant BLM DNA unwinding, fluorescence dequenching. Potency, µM (highest dose often 56.1 µM), without a hit: at the top dose activity change, negative = inhibition, hits mostly inhibitors. hit rate 0.2% among 350,000. AID 2528;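 note: plate controls were vehicle for no effect and no enzyme for full effect; nearly all actives have a fitted effect of over 35% in size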
GCN5L2 inh: GCN5L2 (KAT2A) acetyltransferase inhibition. Q92830. GCN5L2 HAT assay, ThioGlo1 CoA-SH fluorescence. Potency, µM (top dose mostly 58.9 µM), inactives show at the top dose activity change, negative = inhibition, actives largely listed as inhibitors. hit rate 0.21% among 390,000; note: % is set by controls: 0 for no effect and ±100 for the full control effect
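ThioGlo1-coupled HAT assay: 20nM GCN5L2, 70uM acetyl-CoA, 75uM H3(1-25) peptide, pH 7.5. Fluorescence read at 340/540nm at start and after 20 min at room temperature.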
APEX1 inh: APE1 (human) endonuclease inhibition. Potency, µM (series often up to 65.8 µM), for the others: at the highest dose activity change, negative = inhibition, actives largely listed as inhibitors. AID 2517. recombinant APE1, TAMRA/BHQ-2 abasic DNA cleavage fluorescence. P27695. hit rate 0.35% among 350,000;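 note: plate controls were vehicle for no effect and reference inhibitor for full effect; nearly all actives have a fitted effect of over 55% in size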
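Measures dequenching upon AP-site incision of a 5'-TAMRA/3'-BHQ-2 THF-containing duplex, 50 nM; human APE1 0.75 nM after 15 min room-temperature exposure to compound; kinetic three-point read at one-minute spacing.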
WRN helicase inh: WRN helicase (human) inhibition; Q14191; WRN helicase unwinding, fluorescent forked duplex, kinetic; Potency, µM (series often up to 114 µM), without a hit: at the top dose activity change, negative = inhibition, usual class: inhibitors; hit rate 0.46% among 360,000; AID 651768; note: % is set by controls: 0 for no effect and ±100 for the full control effect; nearly all actives have a fitted effect of over 55% in size
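Kinetic red-fluorescence monitoring (525/598 nm) tracks WRN helicase activity after 100 nM fluorophore-quencher forked duplex and 2 mM ATP are added to 20 nM enzyme pretreated 15 min at room temperature with compound.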
Starred values were filed as active, the others as inactive; i = inactive; ? = inconclusive; . = no result given; ! = repeats disagree; [ ] = dose if it differs, or a comment. Unless noted, calls come from the whole dose curve; as a rule, active = well fitted curve in the direction sought with a large enough effect; inconclusive = small, poorly fitted or top-dose-only effect, or another doubt; inactive = no such curve, though single readings can be large; an effect the other way counts as inactive or inconclusive. Potency is the fitted concentration of half-maximal effect.

SMILES	ERG-DNA inh	RECQ1 inh	BLM inh	GCN5L2 inh	APEX1 inh	WRN helicase inh
Cc1cc(SCC(=O)N/N=C/c2ccc(O)c(O)c2)nc2ccccc12	-1.0%	.	-25.1%	-13.5%	-12.7%	79.4µM*
CCOC(=O)c1cnc(-n2[nH]c(C)cc2=O)[nH]c1=O	14.9%	-8.0%	-6.3%	-0.3%	-10.7%	56.2µM*
CCc1cc(=S)n2c([nH]c3ccccc32)c1C#N	5.2%	i	2.8%	28.2µM*	8.0%	-1.6%
COc1ccc(/C=C/C2=CC3(C)CC2(C)C(c2ccc(OC)cc2)CC3=O)cc1 (centres undefined)	.	i[11.5 µM]	-0.9%[12.4 µM]	.	23.0%[12.4 µM]	.
CCOC(=O)C1=C(C)N=c2s/c(=C\c3ccc(OCC(=O)O)cc3)c(=O)n2C1c1ccc(Cl)cc1 (centres undefined)	12.4%	.	?	-23.5%	10.6µM*	?
COc1ccc(N=C2SCC(=O)N2C)cc1	.	.	.	.	.	1.6%
CCN(CCCNC(=O)CN1N=C(c2ccccc2)CCC1=O)c1cccc(C)c1	5.1%	.	-2.1%	1.5%	.	.
COc1cccc([C@@H]2Oc3ccc(Br)cc3C(=O)[C@H]2OC(=O)Nc2cc(OC)c(OC)c(OC)c2)c1	.	-6.8%	-8.0%	.	-8.5%	.
Cc1ccc(/C=N/N2C(=S)SC(C)(C)C2N(O)C(=O)Nc2ccc([N+](=O)[O-])cc2)cc1 (centres undefined)	-23.4%	31.6µM*	-8.4%	-6.6%	10.0%	-10.3%
CCCc1ccc2oc(C(=O)N3CCN(C4CCS(=O)(=O)C4)CC3)c(C)c2c1 (centres undefined)	-1.7%	.	-1.4%	?	13.1%	7.8%
COc1cc(/C=C(\C#N)C(=O)Nc2nnc(C(F)(F)F)s2)ccc1OCc1ccc(C(F)(F)F)cc1C(F)(F)F	.	-13.9%	-23.5%	7.94µM*	0.1%	.
O=C(Nc1ccc2c(c1)OCCO2)c1cnn2c1NC(=C1CC1)C=C2C(F)F	.	.	.	.	22.2%	.
C=CCNC(=S)N1CC2(C)CN(C(=S)NCC=C)CC(C)(C1)C2=O	15.8%	-8.8%	-1.7%	28.2µM*	2.4%	3.5%
COC(=O)C/C=C\[C@@H](C)[C@@H](/C=N\OCC[C@H]1C=C[C@H](OC(C)=O)[C@@H](COC(C)=O)O1)NS(=O)(=O)c1ccc(C)cc1	.	0.9%[11.5 µM]	-1.6%[12.4 µM]	.	0.4%[12.4 µM]	.
C#CCOCCOCCOCCNc1nc(N2CCN(C(=O)CCCCCCCCCCNC(=O)Cn3cc(CCCCCN)nn3)CC2)nc(N2CCN(C(=O)CCCCCCCCCCNC(=O)[C@H](CO)n3cc(CCCCCN)nn3)CC2)n1	8.1%	.	.	-14.2%	55.6%	79.4µM*
CN1CCN(c2cc(-c3ccoc3)ncn2)CC1	.	2.7%	-2.7%	-8.0%	-3.0%	.
Cc1cc(C)n(-c2ncc3c(n2)N(CCO)CCOC3=O)n1	-2.0%	i	2.9%	1.0%	16.0%	-6.9%
CN(C)c1ccc(C(=O)OCC(=O)Nc2ccc(S(N)(=O)=O)cc2)cc1	7.7%	-8.3%	-12.7%	-4.5%	1.3%	44.7µM*
O=C(NCCN1CCN(c2ccccc2)CC1)C1CCN(S(=O)(=O)c2cccc3nonc23)CC1	-0.8%	i	-0.4%	1.78µM*	?	-2.0%
C=CCn1c(SCC(=O)NC(=O)NCc2ccco2)nc2sc(CC)cc2c1=O	2.5%	-26.2%	-21.0%	-10.7%	31.6µM*	-20.1%[11.6 µM]
O=C1S/C(=C\C=C\c2ccco2)C(=O)N1c1ccc(O)cc1	1.7%	4.2%	25.1µM*	-4.7%	8.8%	?
COc1cc(/C=N/Nc2nc(N3CCCCC3)nc(N3CCCCC3)n2)ccc1OC(=O)c1ccco1	.	-6.5%	-1.1%	1.4%	-2.6%	.
CCCCCCCCCCCCCCCCCCNc1ccn(C2OC(COP(=O)(O)OCC3OC(n4cc(F)c(=O)[nH]c4=O)CC3O)C(O)C2O)c(=O)n1 (centres undefined)	.	.	.	.	.	39.8µM*
CCSc1n[nH]c(=S)s1	3.2%	-1.2%	-6.3%	31.6µM*	-3.7%	-5.4%
CCOC(=O)Cc1csc(NC(=O)CSc2nnnn2-c2ccc(F)cc2)n1	.	i	-2.3%	-4.0%	10.8%	-6.5%
SMILES	ERG-DNA inh	RECQ1 inh	BLM inh	GCN5L2 inh	APEX1 inh	WRN helicase inh
CN(C)c1ccc(C(=C2C=CC(=[N+](C)C)C=C2)c2ccc(N(C)C)cc2)cc1	.	10µM*	22.4µM*!	-20.3%	?	.
COc1ccc(C(=O)Nc2nc3ccccc3s2)c(OC)c1	-2.4%	.	-1.3%	-14.0%	4.7%	50.1µM*
O=C(O)CC1Sc2ccccc2NC1=O (centres undefined)	1.3%	i	2.9%	-1.3%	11.7%	-1.0%
Cc1cccc(C)c1-n1cccc1/C=C1/C(=N)N2C(=NC1=O)SN=C2S(C)(=O)=O	?	-21.2%	-10.3%	?	-1.2%	-12.2%[11.6 µM]
CCC(=O)N(CCC(c1ccccc1)c1ccco1)Cc1cccs1 (centres undefined)	-5.9%	-18.7%	-7.2%	-10.7%	-0.6%	-3.2%[57.1 µM]
c1nc(SSc2ncnc3nc[nH]c23)c2[nH]cnc2n1	-7.5%	.	.	.	.	39.8µM*
COc1ccc(CNC(=O)COC(=O)c2cc(-c3ccco3)nc3ccccc23)cc1	.	11.2µM*	-22.7%	?	20µM*	.
CC1(C)Cc2c(C#N)c(N3CCN(C(=O)c4ccco4)CC3)nc(-c3ccco3)c2CS1	-7.6%	-1.0%	?	?	6.7%	39.8µM*
COc1cc(/C=C2/SC(=S)N(Cc3ccccc3)C2=O)ccc1O	108.5%	.	-19.9%	-16.7%	-7.8%	8.91µM*
